This passage reports AC50 and outcome results from PubChem BioAssay (EPA / NIEHS).

Inconclusive results are not listed. Some structures have more than one record in an assay (separate samples or runs), and their calls can disagree. Calls of active or inactive are those of the source. The calls were made as follows: active = hit-call score of the fitted dose curve at least 0.9, where 1 is the maximum; inconclusive = response in the unintended direction; inactive = score below 0.9.

The target in the assay is Glucocorticoid receptor (Homo sapiens) (UniProt P04150). The experiment in a line: NVS_NR_hGR: NovaScreen (NVS) Nuclear Receptor Binding Assay for human Glucocorticoid Receptor (GR) (AID 2283363). The method, then: NVS_NR_hGR is a biochemical, single-readout assay that uses extracted gene-proteins in a cell-free assay. Measurements were taken 16 hours after chemical dosing in a 96-well plate.NVS_NR_hGR is one of one assay component(s) measured or calculated from the NVS_NR_hGR assay. It is designed to make measurements of radioligand binding, a form of binding reporter, as detected with scintillation counting signals by Filter-based radiodetection technology.Data from the assay component NVS_NR_hGR was analyzed into 1 assay endpoint. This assay endpoint, NVS_NR_hGR, was analyzed in the positive analysis fitting direction relative to DMSO as the negative control and baseline of activity. Using a type of binding reporter, loss-of-signal activity can be used to understand changes in the binding as they relate to the gene NR3C1. Furthermore, this assay endpoint can be referred to as a primary readout, because the performed assay has only produced 1 assay endpoint. To generalize the intended target to other relatable targets, this assay endpoint is annotated to the nuclear receptor intended target family, where the subfamily is steroidal.
Glucocorticoid receptor (Homo sapiens), sequence (P04150 whole entry, looked up): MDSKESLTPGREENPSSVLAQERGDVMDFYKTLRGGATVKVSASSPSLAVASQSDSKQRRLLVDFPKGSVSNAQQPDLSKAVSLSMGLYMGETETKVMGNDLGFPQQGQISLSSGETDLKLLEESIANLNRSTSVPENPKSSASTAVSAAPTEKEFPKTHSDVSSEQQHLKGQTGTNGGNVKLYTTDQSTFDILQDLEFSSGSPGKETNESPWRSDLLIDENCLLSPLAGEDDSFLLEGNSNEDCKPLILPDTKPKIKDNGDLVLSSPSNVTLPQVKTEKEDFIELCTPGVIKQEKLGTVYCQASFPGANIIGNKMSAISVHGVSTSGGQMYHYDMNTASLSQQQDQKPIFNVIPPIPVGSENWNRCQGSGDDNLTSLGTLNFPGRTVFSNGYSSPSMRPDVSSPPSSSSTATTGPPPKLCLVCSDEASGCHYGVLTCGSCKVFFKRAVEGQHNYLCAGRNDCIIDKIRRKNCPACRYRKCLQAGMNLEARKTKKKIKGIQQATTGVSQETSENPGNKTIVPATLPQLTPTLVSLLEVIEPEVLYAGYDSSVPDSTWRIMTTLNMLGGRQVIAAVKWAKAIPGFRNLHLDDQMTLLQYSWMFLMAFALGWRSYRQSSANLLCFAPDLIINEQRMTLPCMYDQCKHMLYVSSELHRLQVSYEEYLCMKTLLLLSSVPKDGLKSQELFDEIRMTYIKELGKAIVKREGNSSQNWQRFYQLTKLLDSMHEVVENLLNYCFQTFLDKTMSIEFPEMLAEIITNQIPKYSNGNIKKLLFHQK
Binding assays used specific radioligands (tritiated, iodinated) with non-radioactive competitive displacement ligands in agonist or antagonist protocols (as indicated) and various reference compounds and inhibitors to titrate specific binding to receptors and transporters. Most enzyme assays (CYPs, kinases, phosphatases, proteases, HDACs) used recombinant protein and specific substrates (fluorescence mostly, some colorimetric and radioactive) and inhibitors, followed by a biochemical separation of substrate and product. All assays for the biochemical HTS were initially run in duplicate at a single concentration (10 uM for CYP450 assays and 25 uM for all others). […] Each assay was run with positive and negative controls, and concurrent controls on every plate. The follow-up (secondary) screen tested active chemical-pairs in concentration series, as well as a few additional assays not tested in the primary screen, some selected negative inactives, and several cases re-run in the concentration series for confirmatory purposes.
With `CCCC1COC(Cn2cncn2)(c2ccc(Cl)cc2Cl)O1` (configuration not stated), the AC50 is 10.5 µM (active). In the case of `CCCN(CCC)c1c([N+](=O)[O-])cc(S(N)(=O)=O)cc1[N+](=O)[O-]`, the result was inactive. Still for that read-out and setting: the same measure for `CCCCOC(=O)c1ccccc1C(=O)OCCCC`: “inactive”; for `CO/C=C(/C(=O)OC)c1ccccc1Oc1cc(Oc2ccccc2C#N)ncn1`: “inactive”.

Consider `CC1COC(Cn2cncn2)(c2ccc(Oc3ccc(Cl)cc3)cc2Cl)O1` (configuration not stated), for which the concentration at half-maximal activity (AC50) is 1.89 µM (active).

With `COC(=O)c1ccccc1C(=O)OC`, the outcome was inactive. For `CCOC(=O)CC(SP(=S)(OC)OC)C(=O)OCC` (configuration not stated), the outcome was inactive.

Consider `CCNc1nc(Cl)nc(NC(C)C)n1`, for which the compound was classed as inactive. Turning to `CCNc1nc(Cl)nc(NCC)n1`, the compound was classed as inactive.

Take `Cc1ccc(-c2c(Cl)nc(C#N)n2S(=O)(=O)N(C)C)cc1`: the compound was called inactive. With `COc1ccc(C(c2ccc(OC)cc2)C(Cl)(Cl)Cl)cc1`, the result was inactive. As to `CON(C)C(=O)Nc1ccc(Cl)c(Cl)c1`, the AC50 was 8.61 µM (active). For `OC(c1ccc(Cl)cc1)(c1cncnc1)c1ccccc1Cl` (configuration not stated), the AC50 is 8.34 µM (active). On to `COC(=O)N(OC)c1ccccc1COc1ccn(-c2ccc(Cl)cc2)n1`, for which the AC50 is 2.01 µM (active). `COP(N)(=O)SC` (configuration not stated): the result was inactive. Still for that read-out and setting: the same measure for `CNC(=O)ON=CC(C)(C)SC`: “inactive”; for `C=CCC1=C(C)C(OC(=O)C2C(C=C(C)C)C2(C)C)CC1=O` (configuration not stated): “inactive”. Regarding `C#CCOS(=O)OC1CCCCC1Oc1ccc(C(C)(C)C)cc1` (configuration not stated), the AC50 is 16.5 µM (active). On to `C=CC1(C)OC(=O)N(c2cc(Cl)cc(Cl)c2)C1=O` (configuration not stated), for which the compound was called inactive and the AC50 was 6.97 µM (active). `CNC(=S)S`: the outcome was inactive. For `CCCCC(CC)COC(=O)c1ccccc1C(=O)OCC(CC)CCCC` (configuration not stated), the AC50 is 8.8 µM (active).
